Values joined by “and” are separate entries in the source; they are usually repeats but may differ in a detail not shown here. Equal entries are not always repeated. Results filed as inconclusive are left out. Where a structure was tested more than once in an assay, its records may differ in their call. Active and inactive are the calls of the source. Unless noted, calls follow the shape of the dose curve; as a rule, active = well fitted curve in the direction sought with a large enough effect; inconclusive = small, poorly fitted or top-dose-only effect, or another doubt; inactive = no such curve, though single readings can be large; an effect the other way counts as inactive or inconclusive.
Key:
[1] = qHTS for Inhibitors of Plasmodium falciparum (DD2) proliferation (AID 504314); also: potency is read from the fitted curve at half-maximal effect;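 as to activity, negative = inhibition: parasite DNA measured by SYBR Green fluorescence after red cell lysis; plate controls were DMSO vehicle for no effect and artemisinin wells for full effect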
Procedure, shortened: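 Infected RBCs, 0.3% parasitemia, 2.5% Hct; compound 72 h, 37C/5% CO2; lyse + SYBR Green I, RT overnight, dark; read ex485/em535; normalize to DMSO and artemisinin 0.29 uM.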

[2] = qHTS for Inhibitors of Plasmodium falciparum (GB4) proliferation (AID 504315); also: nearly all actives have a fitted effect of over 50% in size; also: potency is read from the fitted curve at half-maximal effect;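 as to activity change, negative = inhibition: 0% = DMSO vehicle and -100% = 0.29 µM artemisinin control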
Procedure, shortened: (§1)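 Erythrocytes infected with P. falciparum line (0.3% parasitemia, 2.5% hematocrit final) incubated with compounds 72 h at 37 °C, 5% CO2; SYBR Green lysis buffer added, fluorescence read next day. Normalized to 0.29 uM artemisinin and DMSO.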

[3] = qHTS for Inhibitors of Plasmodium falciparum (7G8) proliferation (AID 504316); also: nearly all actives have a fitted effect of over 65% in size; also: potency is read from the fitted curve at half-maximal effect;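 as to activity change, negative = inhibition: series mostly up to about 6.7 µM; 0% = DMSO vehicle and -100% = 0.29 µM artemisinin full kill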
Procedure, shortened: as §1

[4] = qHTS for Inhibitors of Plasmodium falciparum (HB3) proliferation (AID 504318); also: nearly all actives have a fitted effect of over 60% in size; also: potency is read from the fitted curve at half-maximal effect;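 as to activity change, negative = inhibition: 0% = DMSO vehicle and -100% = artemisinin control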
Procedure, shortened: as §1

[5] = qHTS for Inhibitors of Plasmodium falciparum (CP250) proliferation (AID 504320); also: potency is read from the fitted curve at half-maximal effect;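 as to activity change, negative = inhibition: plate controls were DMSO vehicle for no effect and 0.29 µM artemisinin control for full effect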
Procedure, shortened: as §1

[6] = biological target: Atrial natriuretic peptide receptor 1 (Homo sapiens) (UniProt P16066); test: Natriuretic polypeptide receptor (hNpr1) antagonism - Pilot CMLD screen (AID 1347052; calls by dose curve;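 also: HEK293 cells with hNpr1 stimulated by hNppA peptide at 0.1 nM; cGMP level read as GloSensor luciferase luminescence after agonist stimulation; series mostly up to about 9.2 µM; % is scaled to controls: 0 for no effect and ±100 for the full control effect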)
Atrial natriuretic peptide receptor 1 (Homo sapiens), sequence (P16066 whole entry, looked up): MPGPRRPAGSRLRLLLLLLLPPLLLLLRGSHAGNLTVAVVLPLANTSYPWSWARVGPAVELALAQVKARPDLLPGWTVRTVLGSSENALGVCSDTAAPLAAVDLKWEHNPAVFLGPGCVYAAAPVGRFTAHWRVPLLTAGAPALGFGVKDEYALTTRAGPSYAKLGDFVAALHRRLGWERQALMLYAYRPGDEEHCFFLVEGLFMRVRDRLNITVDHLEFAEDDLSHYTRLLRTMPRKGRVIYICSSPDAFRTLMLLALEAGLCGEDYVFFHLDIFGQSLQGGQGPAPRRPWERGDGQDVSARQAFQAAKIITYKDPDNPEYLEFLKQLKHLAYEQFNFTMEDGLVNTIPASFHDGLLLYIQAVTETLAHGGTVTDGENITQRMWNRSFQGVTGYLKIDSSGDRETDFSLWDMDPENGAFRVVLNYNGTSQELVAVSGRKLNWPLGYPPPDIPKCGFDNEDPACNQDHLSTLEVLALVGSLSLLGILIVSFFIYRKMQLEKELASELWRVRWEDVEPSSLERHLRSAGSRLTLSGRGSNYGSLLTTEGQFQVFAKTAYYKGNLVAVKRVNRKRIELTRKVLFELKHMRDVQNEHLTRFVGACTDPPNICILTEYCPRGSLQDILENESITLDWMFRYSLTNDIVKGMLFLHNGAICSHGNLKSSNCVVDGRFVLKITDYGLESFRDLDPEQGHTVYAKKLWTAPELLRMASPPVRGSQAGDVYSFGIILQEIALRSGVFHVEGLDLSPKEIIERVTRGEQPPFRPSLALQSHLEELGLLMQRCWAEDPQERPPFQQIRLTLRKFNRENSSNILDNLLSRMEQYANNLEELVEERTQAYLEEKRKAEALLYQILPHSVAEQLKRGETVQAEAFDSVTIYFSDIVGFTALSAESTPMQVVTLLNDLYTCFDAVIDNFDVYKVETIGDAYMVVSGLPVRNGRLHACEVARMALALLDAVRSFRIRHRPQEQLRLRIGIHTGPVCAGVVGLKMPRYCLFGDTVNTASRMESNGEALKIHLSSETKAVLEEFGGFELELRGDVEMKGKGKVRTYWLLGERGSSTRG

[7] = biological target: Cytochrome P450 3A4 (Homo sapiens) (UniProt P08684); test: qHTS Assay for Inhibitors and Substrates of Cytochrome P450 3A4 (AID 884); also: nearly all actives have a fitted effect of over 50% in size; also: potency is read from the fitted curve at half-maximal effect; as to activity change, negative = inhibition: series mostly up to about 57 µM; % is scaled to controls: 0 for no effect and ±100 for the full control effect
Cytochrome P450 3A4 (Homo sapiens), sequence (P08684 whole entry, looked up): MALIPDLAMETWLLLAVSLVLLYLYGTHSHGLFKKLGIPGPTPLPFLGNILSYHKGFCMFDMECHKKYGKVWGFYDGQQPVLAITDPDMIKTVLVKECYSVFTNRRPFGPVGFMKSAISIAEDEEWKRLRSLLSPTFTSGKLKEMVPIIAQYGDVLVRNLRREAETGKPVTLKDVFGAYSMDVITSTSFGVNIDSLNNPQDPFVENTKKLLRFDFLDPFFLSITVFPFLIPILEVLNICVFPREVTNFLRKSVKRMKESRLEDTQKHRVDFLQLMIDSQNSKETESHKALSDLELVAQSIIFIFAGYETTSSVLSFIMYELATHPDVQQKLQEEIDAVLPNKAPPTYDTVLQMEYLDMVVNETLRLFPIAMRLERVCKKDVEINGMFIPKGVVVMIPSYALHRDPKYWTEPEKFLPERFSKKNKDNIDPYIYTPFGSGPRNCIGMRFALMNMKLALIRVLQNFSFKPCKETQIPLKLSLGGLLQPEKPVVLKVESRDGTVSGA
Procedure, shortened: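 20 nM human CYP3A4 with 25 uM Luciferin-PPXE (at KM) in 200 mM KPO4, preincubated 10 min with compound; NADPH regeneration started a 60 min RT reaction. Luciferin detected by luminescence, normalized to 57 uM ketoconazole as full inhibition.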

[8] = biological target: Cytochrome P450 3A4 (Homo sapiens) (UniProt P08684); test: qHTS Assay for Activators of Cytochrome P450 3A4 (AID 885); also: nearly all actives have a fitted effect of over 65% in size
Procedure, shortened: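 Signal was normalized against complete inhibition by 57 uM ketoconazole. The reaction used 20nM CYP3A4 with 25uM Luciferin-PPXE, 10-min compound preincubation and a 60-min NADPH-supported step at RT.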

[9] = biological target: Cytochrome P450 2C9 (Homo sapiens) (UniProt P11712); test: qHTS Assay for Inhibitors and Substrates of Cytochrome P450 2C9 (AID 883); also: % is scaled to controls: 0 for no effect and ±100 for the full control effect; nearly all actives have a fitted effect of over 60% in size
Cytochrome P450 2C9 (Homo sapiens), sequence (P11712 whole entry, looked up): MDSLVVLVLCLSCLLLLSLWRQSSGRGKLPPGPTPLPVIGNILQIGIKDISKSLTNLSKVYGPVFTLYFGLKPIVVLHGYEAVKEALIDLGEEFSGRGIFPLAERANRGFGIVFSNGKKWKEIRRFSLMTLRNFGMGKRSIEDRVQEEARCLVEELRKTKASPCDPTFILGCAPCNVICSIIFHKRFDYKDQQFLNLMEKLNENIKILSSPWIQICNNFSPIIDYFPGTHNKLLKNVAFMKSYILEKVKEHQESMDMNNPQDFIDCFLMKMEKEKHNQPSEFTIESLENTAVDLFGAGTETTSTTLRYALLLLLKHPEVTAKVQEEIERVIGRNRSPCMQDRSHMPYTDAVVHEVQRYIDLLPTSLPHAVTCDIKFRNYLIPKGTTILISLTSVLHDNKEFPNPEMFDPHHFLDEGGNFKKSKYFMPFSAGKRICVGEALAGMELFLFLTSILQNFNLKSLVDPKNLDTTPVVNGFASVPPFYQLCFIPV
Procedure, shortened: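 A luminogenic readout tracked human CYP2C9 (10nM) converting deoxyluciferin (100uM, at KM) in 25mM KPO4 during 60 min at 37C with regenerated NADPH. Values normalized to 57uM sulphaphenazole as complete inhibition.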

[10] = biological target: Cytochrome P450 2D6 (Homo sapiens) (UniProt P10635); test: qHTS Assay for Inhibitors and Substrates of Cytochrome P450 2D6 (AID 891); also: potency is read from the fitted curve at half-maximal effect; nearly all actives have a fitted effect of over 60% in size
Cytochrome P450 2D6 (Homo sapiens), sequence (P10635 whole entry, looked up): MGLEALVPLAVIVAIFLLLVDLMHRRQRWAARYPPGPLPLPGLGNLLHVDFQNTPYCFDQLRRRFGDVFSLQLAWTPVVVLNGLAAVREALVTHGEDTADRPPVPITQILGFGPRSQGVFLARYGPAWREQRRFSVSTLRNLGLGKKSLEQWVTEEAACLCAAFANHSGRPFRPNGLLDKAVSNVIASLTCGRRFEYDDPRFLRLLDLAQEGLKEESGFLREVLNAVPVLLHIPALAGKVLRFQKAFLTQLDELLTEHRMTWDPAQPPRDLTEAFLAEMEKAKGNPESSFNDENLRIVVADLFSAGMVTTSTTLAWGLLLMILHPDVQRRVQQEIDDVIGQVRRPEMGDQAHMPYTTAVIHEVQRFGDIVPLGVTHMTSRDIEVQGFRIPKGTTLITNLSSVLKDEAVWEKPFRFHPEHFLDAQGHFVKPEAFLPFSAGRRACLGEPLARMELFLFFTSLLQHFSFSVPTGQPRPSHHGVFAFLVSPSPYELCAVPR
Procedure, shortened: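 Human CYP2D6 (5 nM) with 30 uM Luciferin-ME EGE (at Km) in 100 mM KPO4, compound preincubated 10 min, then NADPH regeneration system for 60 min at room temperature. Luciferin read by luminescence; normalized to 1.43 uM quinidine.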

[11] = biological target: Cytochrome P450 2C19 (Homo sapiens) (UniProt P33261); test: qHTS Assay for Inhibitors and Substrates of Cytochrome P450 2C19 (AID 899); also: nearly all actives have a fitted effect of over 60% in size; also: potency is read from the fitted curve at half-maximal effect; as to activity, negative = inhibition: % is scaled to controls: 0 for no effect and ±100 for the full control effect
Cytochrome P450 2C19 (Homo sapiens), sequence (P33261 whole entry, looked up): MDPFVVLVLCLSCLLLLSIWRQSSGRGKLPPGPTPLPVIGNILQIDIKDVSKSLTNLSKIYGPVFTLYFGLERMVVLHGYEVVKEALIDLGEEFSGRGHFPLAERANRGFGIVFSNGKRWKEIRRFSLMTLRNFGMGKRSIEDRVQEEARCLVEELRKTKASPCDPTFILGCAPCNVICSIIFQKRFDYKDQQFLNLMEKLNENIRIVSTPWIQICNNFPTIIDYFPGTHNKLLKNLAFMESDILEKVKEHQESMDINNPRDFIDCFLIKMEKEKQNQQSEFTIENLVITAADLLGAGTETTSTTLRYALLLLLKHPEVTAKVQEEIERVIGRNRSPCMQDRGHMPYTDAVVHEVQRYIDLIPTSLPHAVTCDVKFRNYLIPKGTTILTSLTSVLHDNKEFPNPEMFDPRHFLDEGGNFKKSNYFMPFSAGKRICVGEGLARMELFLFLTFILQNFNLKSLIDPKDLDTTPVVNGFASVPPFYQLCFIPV
Procedure, shortened: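 NADPH-dependent conversion of Luciferin-H EGE (10uM, at KM) by 5nM enzyme in 50mM KPO4, 60 min at 37C following 10 min compound preincubation. Stopped with luciferin detection buffer; luminescence read after 20 min.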

CCCCc1nc2c(c3c1C[C@H](C)OC3)CN(S(=O)(=O)c1ccc(NC(C)=O)cc1)CC2
inactive: Potency [1] | Potency [2] | Potency [3] | Potency [4] | Potency [5] | Potency [6]

CCN1C(N(C)CCOC)=NC(c2cccc(F)c2)C(C(=O)OC)=C1C (configuration not stated)
inactive: Potency [1] | Potency [2] | Potency [3] | Potency [4] | Potency [5] | Potency [6]

C=CC1=C2C=C(C3CC3)N(C3CCCC3)C=C2C(=O)C(C)(OC(=O)c2ccco2)C1=O (configuration not stated)
inactive: Potency [1] | Potency [2] | Potency [3] | Potency [4] | Potency [5] | Potency [6]

C=CCOC(=O)N[C@H](c1cccc(OC)c1)[C@H](C)C=CCC(=O)OC
inactive: Potency [1] | Potency [2] | Potency [3] | Potency [4] | Potency [5] | Potency [6]

CC(=O)C1=CN(CCC=Cc2ccccc2)C(=O)NC1c1ccccc1 (configuration not stated)
inactive: Potency [1] | Potency [2] | Potency [3] | Potency [4] | Potency [5] | Potency [6]

C=CC1(O)C(OC)=CC2C(=O)C1C(c1ccccc1)C2C (configuration not stated)
inactive: Potency [1] | Potency [2] | Potency [3] | Potency [4] | Potency [5] | Potency [6]

C=CCCCN1C=C(C(C)=O)C(c2ccccc2)NC1=O (configuration not stated)
inactive: Potency [1] | Potency [2] | Potency [3] | Potency [4] | Potency [5] | Potency [6]

COc1cccc([C@H](O)Cn2cc(-c3ccc(CON=C(C)C)cc3)nn2)c1
inactive: Potency [1] | Potency [2] | Potency [3] | Potency [4] | Potency [5] | Potency [6]

CCN1C(=O)NC(c2cccc(F)c2)C(C(=O)OC)=C1C (configuration not stated)
inactive: Potency [1] | Potency [2] | Potency [3] | Potency [4] | Potency [5] | Potency [6]

CC1(OC(=O)C2CCCC2)C(=O)C=C2C=C(c3ccc(C#N)cc3)OC=C2C1=O (configuration not stated)
inactive: Potency [1] | Potency [2] | Potency [3] | Potency [4] | Potency [5] | Potency [6]

O=P1(O)Oc2c(c(-c3ccccc3)cc3ccccc23)-c2c(-c3ccccc3)cc3ccccc3c2O1
inactive: Potency [1] | Potency [2] | Potency [3] | Potency [4] | Potency [5] | Potency [6]

C=CCC12OC3(OC)CC1[C@H](C)[C@@H](c1ccccc1)C2[C@@]3(C)O (some centres not stated)
inactive: Potency [1] | Potency [2] | Potency [3] | Potency [4] | Potency [5] | Potency [6]

COC(=O)C[C@H]1c2ccccc2[C@@H]2C(=C[C@@H](C)[C@H]3C(=O)NC(=O)[C@H]32)N1C(=O)OC
inactive: Potency [1] | Potency [2] | Potency [3] | Potency [4] | Potency [5] | Potency [6]

COC(=O)C1=C(C)N(Cc2ccccc2)C(=NCc2cc(OC)c(OC)c(OC)c2)NC1CCc1ccccc1 (configuration not stated)
active: Potency [1] 1.06 µM | Potency [2] 849 nM | Potency [3] 1.51 µM | Potency [5] 1.07 µM
inactive: Potency [6]

COC(=O)C1=C(C(=O)OC)[C@@H]2Nc3ccccc3[C@@]23C[C@@H](C(=O)OC)N(C(=O)Nc2ccccc2F)C3=N1
inactive: Potency [1] | Potency [2] | Potency [3] | Potency [5] | Potency [6]

Cc1ccc(S(=O)(=O)n2c3ccccc3c3nnc(C(=O)c4ccccc4)nc32)cc1
inactive: activity change, positive = activation [8] -61.8% [at 11.4 µM] | Potency [1] | Potency [2] | Potency [3] | Potency [4] | Potency [5] | Potency [6]
active: Potency [7] 3.98 µM

COC(=O)C1=C(C)[C@H](O)[C@@H](C)[C@](C)(c2cc(OC)c(C)c(OC)c2COc2ccccc2)O1
2.13 µM (active) and inactive: Potency [2]
1.9 µM (active) and inactive: Potency [4]
inactive: Potency [1] | Potency [3] | Potency [5] | Potency [6]

COc1ccc(C(=O)CC(=O)c2c(O)cc(OC)cc2OC)cc1
active: Potency [10] 1.26 µM | Potency [11] 398 nM
inactive: activity change, negative = inhibition [9] -6.49% [at 11.4 µM] | activity change, positive = activation [8] -41.2% [at 11.4 µM] | Potency [1] | Potency [2] | Potency [3] | Potency [4] | Potency [6]

COC(=O)NC(CCc1ccccc1)C(C(C)=O)C(=O)OC (configuration not stated)
inactive: Potency [1] | Potency [2] | Potency [3] | Potency [5] | Potency [6]

CON(C)C(=O)c1nnc2c3ccccc3n(S(=O)(=O)c3ccc(C)cc3)c2n1
inactive: activity change, positive = activation [8] -39.7% [at 11.4 µM] and -50.5% [at 11.4 µM] | Potency [1] | Potency [2] | Potency [3] | Potency [4] | Potency [5] | Potency [6]

CCOC(=O)CN1C(=O)NC(c2ccc(Br)cc2)C(C(=O)OC)=C1C (configuration not stated)
inactive: Potency [1] | Potency [2] | Potency [3] | Potency [5] | Potency [6]

COC(=O)C1=NOC2(C=C(Br)C(OC)=C(Br)C2=O)C1 (configuration not stated)
inactive: activity change, negative = inhibition [9] -4.18% [at 11.4 µM] | activity change, negative = inhibition [7] -15.6% [at 11.4 µM] | activity, negative = inhibition [11] -27.3% [at 11.4 µM] | Potency [1] | Potency [2] | Potency [3] | Potency [4] | Potency [5] | Potency [6]
